# Test results: PubChem BioAssay (Tox21)
# Several values for one entry are separate records, joined by “and”; a condition that tells them apart may be missing. Identical values can stand only once. Inconclusive results are not listed. Where a call stands in place of a potency, no number is given. A structure can be active in one record and inactive in another. Activity calls are given as the source filed them. Unless noted, calls follow the shape of the full dose curve.
# Tests used:
# [1] = Nuclear factor erythroid 2-related factor 2/antioxidant responsive element (Nrf2/ARE) small molecule agonists: luciferase reporter gene qHTS assay in human keratinocytes (AID 1919969); also: nearly all actives have a fitted effect of over 35% in size; also: potency is read from the fitted curve at half-maximal effect
# [2] = target: Gonadotropin-releasing hormone receptor (Homo sapiens) (UniProt P30968); assay: Human gonadotropin-releasing hormone receptor (GnRHR) small molecule agonists, calcium flux assay in GnRHR-HEK293 cells (AID 1920063); also: nearly all actives have a fitted effect of over 35% in size
# In short: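 Calcium-dye fluorescence, Ex/Em=480/540, recorded every 1 sec over 3 min after compound addition to GnRHR-HEK293 cells. Cells had been seeded 18 hours earlier and dye-loaded for 1 hour at 37 C. Fifteen concentrations, triplicates.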
# [3] = target: KiSS-1 receptor (Homo sapiens) (UniProt Q969F8); assay: Human kisspeptin (KISS1R) small molecule agonists, calcium flux assay in KISS1R-HEK293 cells (AID 1920064; active = well fitted activation curve with a large enough effect in the repeat runs)
# In short: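 Calcium flux read-out: kinetic fluorescence at Ex/Em=480/540, 1 s intervals over 3 min, after pin-tool compound addition to dye-loaded KISS1R-HEK293 cells. Fifteen concentrations, triplicates.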
# [4] = G protein-coupled receptor (GPCR) small molecule agonists, calcium flux assay: HEK293 wild type cell line counter screen (AID 1920065)
# In short: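 Agonist mode; 18 h seeding at 37 C, 1 h dye load at 37 C; compounds pinned from DMSO, ATP as positive control; kinetic fluorescence 480/540 nm, 3 min, 1 s reads; 15 concentrations, triplicate.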
# [5] = p53 small molecule agonists, cell-based qHTS assay with human liver microsomes: qHTS cell viability counter screen (AID 1963579); also: nearly all actives have a fitted effect of over 45% in size
# In short: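 Seed p53RE-bla cells at 4,000 per well; incubate 5 h at 37 C; add compound, human liver microsomes and NADPH; incubate 16 h at 37 C; add CellTiter-Glo; after 30 min at room temperature, read luminescence.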
# [6] = p53 small molecule agonists, cell-based qHTS assay with rat liver microsomes: qHTS cell viability counter screen (AID 1963580); also: nearly all actives have a fitted effect of over 45% in size; also: potency is read from the fitted curve at half-maximal effect
# In short: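 Cytotoxicity counter screen: intracellular ATP read by CellTiter-Glo luminescence in the p53 reporter wells. HCT-116 p53RE-bla cells were treated for 16 h at 37 C alongside rat liver microsomes and NADPH, each 0.5 mg/mL final.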
# [7] = target: 5-hydroxytryptamine receptor 2A (Homo sapiens) (UniProt P28223); assay: 5-hydroxytryptamine receptor 2A (HTR2A) small molecule antagonists, cell-based qHTS assay (AID 1963586); also: nearly all actives have a fitted effect of over 45% in size; also: potency is read from the fitted curve at half-maximal effect
# In short: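 CHO cells stably expressing human HTR2A were plated for 18 h at 37 C, then loaded with calcium dye for 1 h. Compounds were preincubated 5 min at room temperature before DOI (4 nM solution) was added. Kinetic fluorescence was read for 3 min.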
# [8] = target: 5-hydroxytryptamine receptor 2A (Homo sapiens) (UniProt P28223); assay: 5-hydroxytryptamine receptor 2A (HTR2A) small molecule agonists, cell-based qHTS assay (AID 1963587); also: nearly all actives have a fitted effect of over 30% in size; also: potency is read from the fitted curve at half-maximal effect
# In short: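 Kinetic calcium-flux fluorescence (2 min, 1 sec intervals) after compound addition in agonist mode. HTR2A-CHO cells were cultured 18 h, then dye-loaded 1 h at 37 C.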
# [9] = target: Muscarinic acetylcholine receptor M1 (Homo sapiens) (UniProt P11229); assay: Cholinergic receptor muscarinic 1 (CHRM1) small molecule antagonists, cell-based qHTS assay (AID 1963588); also: nearly all actives have a fitted effect of over 40% in size; also: potency is read from the fitted curve at half-maximal effect
# In short: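 Compounds were tested at 15 concentrations in three independent runs. Dye-loaded CHRM1-CHO cells were exposed 5 min at room temperature before stimulation by acetylcholine added at 50nM. Intracellular calcium was read kinetically on FDSS for 3 min.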
# [10] = target: Muscarinic acetylcholine receptor M1 (Homo sapiens) (UniProt P11229); assay: Cholinergic receptor muscarinic 1 (CHRM1) small molecule agonists, cell-based qHTS assay (AID 1963589); also: nearly all actives have a fitted effect of over 35% in size
# In short: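 Calcium flux read-out: kinetic fluorescence at 1 sec intervals after pin-tool compound addition to dye-loaded CHRM1-CHO cells (human M1). Agonist mode; 15 concentrations tested in triplicate independent runs.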
# [11] = cAMP Responsive Elements (CRE) small molecule agonists, cell-based qHTS assay (AID 1963590)
# In short: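 Beta-lactamase reporter readout: LiveBLAzer B/G FRET substrate, 2 h at room temperature, added after 3 h compound treatment of CRE-bla HEK 293T cells at 37 C/5% CO2.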
# [12] = cAMP Responsive Elements (CRE) small molecule antagonists, cell-based qHTS assay (AID 1963591; active = well fitted inhibition curve with a large enough effect in the signal ratio in the repeat runs, not every such curve was filed as active; the % refers to the signal ratio)
# In short: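 HEK293T CRE-bla; 18 h preincubation; compound pin-transfer; NKH477 0.25 uM final, 3 h, 37 C; LiveBLAzer FRET substrate 2 h RT.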
# [13] = target: Beta-2 adrenergic receptor (Homo sapiens) (UniProt P07550); assay: Adrenergic beta2 receptor (ADRB2) small molecule antagonists, cell-based qHTS assay (AID 1963592); also: nearly all actives have a fitted effect of over 50% in size; also: potency is read from the fitted curve at half-maximal effect; as to activity change, negative = inhibition: series mostly up to about 92 µM
# In short: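 Assay format: CHO-ADRB2 cells, 18-20hr seeding at 37C/5% CO2, then compound plus 1nM isoproterenol agonist mix for 0.5hr RT. Homogeneous time-resolved fluorescence cAMP detection after 1hr, expressed as 665/615 nm ratio.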
# [14] = target: Beta-2 adrenergic receptor (Homo sapiens) (UniProt P07550); assay: Adrenergic beta2 receptor (ADRB2) small molecule agonists, cell-based qHTS assay (AID 1963593);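 also: CHO cells stably overexpressing human ADRB2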
# In short: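 CHO cells stably over-expressing ADRB2 were plated overnight at 37C, then dosed with compounds plus a stimulation mix containing 100uM IBMX and 25uM Ro-20-1724 for 0.5hr at room temperature. cAMP was measured by HTRF competition, 1hr.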
# [15] = target: D(2) dopamine receptor (Homo sapiens) (UniProt P14416); assay: Dopamine D2 receptor (DRD2) small molecule agonists, cell-based qHTS assay (AID 1963594); also: nearly all actives have a fitted effect of over 35% in size
# In short: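 cAMP accumulation in DRD2-HEK293 cells measured by HTRF after 1 h detection; compounds added 10 min before NKH477 (200nM […]) forskolin-analogue stimulation, 30 min at room temperature, with Ro20-1724 present at 0.1 mM final.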
# [16] = target: D(2) dopamine receptor (Homo sapiens) (UniProt P14416); assay: Dopamine D2 receptor (DRD2) small molecule antagonists, cell-based qHTS assay (AID 1963595; active = well fitted inhibition curve with a large enough effect in the signal ratio in the repeat runs, with a control signal flat; the % refers to the signal ratio; also: potency is read from the fitted curve at half-maximal effect)
# In short: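 Cells were plated and grown for 24 h at 37 °C. Ro20-1724 (0.1 mM final) went in first, then compound for 10 min. NKH477 (200 nM) with quinpirole (12 nM) followed for 30 min at RT, then HTRF detection reagents for 1 h.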
# [17] = p53 small molecule agonists, cell-based qHTS assay: qHTS cell viability counter screen (AID 1963581); also: nearly all actives have a fitted effect of over 45% in size
# In short: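 Cytotoxicity read-out: ATP-based luminescence (CellTiter-Glo, 30 min RT) measured in the same wells as the p53 reporter assay, HCT-116 p53RE-bla cells, 16 h compound exposure at 37 C.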
# [18] = p53 small molecule agonists, cell-based qHTS assay (AID 1963582; active = well fitted activation curve with a large enough effect in the signal ratio in the repeat runs, not every such curve was filed as active; the % refers to the signal ratio)
# In short: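 Fluorescence intensity read-out of a beta-lactamase reporter under a p53 response element. Cells were exposed to DMSO-dissolved compounds for 16 h at 37 C, then developed with FRET substrate for 2 h at RT.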
# [19] = p53 small molecule agonists, cell-based qHTS assay with rat liver microsomes (AID 1963578)
# In short: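 Fluorescence from a beta-lactamase reporter under a p53 response element was measured after cells had been incubated 16 h at 37 C with test compound and rat liver microsomes plus NADPH (0.5 mg/mL final each).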
# D(2) dopamine receptor (Homo sapiens), sequence (P14416 whole entry, looked up): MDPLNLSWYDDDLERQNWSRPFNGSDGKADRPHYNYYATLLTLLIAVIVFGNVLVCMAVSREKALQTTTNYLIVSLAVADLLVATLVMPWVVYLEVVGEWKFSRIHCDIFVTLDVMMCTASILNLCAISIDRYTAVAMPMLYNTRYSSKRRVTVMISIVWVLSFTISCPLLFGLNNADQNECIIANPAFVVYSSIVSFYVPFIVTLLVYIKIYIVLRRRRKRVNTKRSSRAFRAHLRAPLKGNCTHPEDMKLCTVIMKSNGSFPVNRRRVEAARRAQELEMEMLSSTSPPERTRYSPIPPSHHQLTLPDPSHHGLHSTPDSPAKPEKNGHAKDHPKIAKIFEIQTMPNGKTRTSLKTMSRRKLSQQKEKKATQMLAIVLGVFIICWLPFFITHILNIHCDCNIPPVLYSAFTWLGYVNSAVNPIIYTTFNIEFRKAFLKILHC
# Beta-2 adrenergic receptor (Homo sapiens), sequence (P07550 whole entry, looked up): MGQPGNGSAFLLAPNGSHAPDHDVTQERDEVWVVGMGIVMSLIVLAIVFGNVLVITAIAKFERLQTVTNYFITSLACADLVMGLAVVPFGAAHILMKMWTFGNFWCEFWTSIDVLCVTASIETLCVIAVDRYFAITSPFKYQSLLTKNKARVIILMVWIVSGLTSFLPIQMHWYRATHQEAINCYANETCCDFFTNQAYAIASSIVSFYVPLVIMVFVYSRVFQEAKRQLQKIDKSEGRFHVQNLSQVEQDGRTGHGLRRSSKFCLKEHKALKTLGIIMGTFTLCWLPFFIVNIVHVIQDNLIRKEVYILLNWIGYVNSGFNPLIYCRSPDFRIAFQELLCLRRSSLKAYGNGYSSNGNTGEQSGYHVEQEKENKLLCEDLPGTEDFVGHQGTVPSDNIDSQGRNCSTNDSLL
# KiSS-1 receptor (Homo sapiens), sequence (Q969F8 whole entry, looked up): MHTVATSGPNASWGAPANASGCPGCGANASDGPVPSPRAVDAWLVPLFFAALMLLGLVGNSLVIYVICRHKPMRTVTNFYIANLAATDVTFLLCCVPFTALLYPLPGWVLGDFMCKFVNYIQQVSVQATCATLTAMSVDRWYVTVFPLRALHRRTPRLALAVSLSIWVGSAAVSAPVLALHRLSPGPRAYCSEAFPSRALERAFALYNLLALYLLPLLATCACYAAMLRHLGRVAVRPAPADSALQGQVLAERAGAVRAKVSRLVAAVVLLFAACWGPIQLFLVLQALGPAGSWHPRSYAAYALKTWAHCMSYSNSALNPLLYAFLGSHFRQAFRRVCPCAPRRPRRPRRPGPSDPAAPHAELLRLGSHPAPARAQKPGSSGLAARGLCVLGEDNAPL
# Muscarinic acetylcholine receptor M1 (Homo sapiens), sequence (P11229 whole entry, looked up): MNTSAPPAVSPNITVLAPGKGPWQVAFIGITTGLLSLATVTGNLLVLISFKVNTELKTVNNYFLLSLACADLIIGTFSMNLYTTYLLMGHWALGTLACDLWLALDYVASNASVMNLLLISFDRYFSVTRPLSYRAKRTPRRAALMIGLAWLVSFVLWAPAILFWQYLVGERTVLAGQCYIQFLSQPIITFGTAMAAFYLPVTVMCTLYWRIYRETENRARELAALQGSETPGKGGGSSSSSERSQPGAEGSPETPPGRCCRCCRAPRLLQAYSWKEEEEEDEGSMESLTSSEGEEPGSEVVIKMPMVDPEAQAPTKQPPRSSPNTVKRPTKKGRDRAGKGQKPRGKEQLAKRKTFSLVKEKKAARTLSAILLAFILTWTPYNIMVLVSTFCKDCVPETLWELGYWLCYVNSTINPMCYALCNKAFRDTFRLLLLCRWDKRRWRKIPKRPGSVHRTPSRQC
# 5-hydroxytryptamine receptor 2A (Homo sapiens), sequence (P28223 whole entry, looked up): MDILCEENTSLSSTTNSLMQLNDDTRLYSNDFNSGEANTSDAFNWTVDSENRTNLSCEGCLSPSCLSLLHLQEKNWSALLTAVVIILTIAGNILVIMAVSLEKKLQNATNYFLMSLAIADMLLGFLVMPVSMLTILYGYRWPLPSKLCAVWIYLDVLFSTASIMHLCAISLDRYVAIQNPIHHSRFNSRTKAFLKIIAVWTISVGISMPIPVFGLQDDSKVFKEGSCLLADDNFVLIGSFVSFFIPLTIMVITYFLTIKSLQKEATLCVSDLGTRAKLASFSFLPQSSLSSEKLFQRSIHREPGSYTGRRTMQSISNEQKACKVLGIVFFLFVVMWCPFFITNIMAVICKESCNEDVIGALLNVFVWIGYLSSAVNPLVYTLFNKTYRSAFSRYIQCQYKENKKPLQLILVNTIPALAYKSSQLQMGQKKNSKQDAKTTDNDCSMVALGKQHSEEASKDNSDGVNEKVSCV
# Gonadotropin-releasing hormone receptor (Homo sapiens), sequence (P30968 whole entry, looked up): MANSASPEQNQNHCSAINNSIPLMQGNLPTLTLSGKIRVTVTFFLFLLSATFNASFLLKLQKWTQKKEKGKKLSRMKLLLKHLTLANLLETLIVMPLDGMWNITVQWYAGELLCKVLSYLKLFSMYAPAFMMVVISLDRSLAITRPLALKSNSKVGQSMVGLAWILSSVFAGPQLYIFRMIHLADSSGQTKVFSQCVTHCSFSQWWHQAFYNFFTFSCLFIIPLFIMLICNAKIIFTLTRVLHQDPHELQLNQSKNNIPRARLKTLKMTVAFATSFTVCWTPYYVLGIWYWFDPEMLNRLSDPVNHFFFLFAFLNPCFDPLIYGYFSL
smiles,measurement,setting,value
Clc1cccc(-c2cc(Cl)cc(Cl)c2)c1,Potency,[1],inactive
same,Potency,[2],inactive
same,Potency,[3],inactive
same,Potency,[4],inactive
same,Potency,[5],inactive
same,Potency,[6],inactive
same,Potency,[7],inactive
same,Potency,[8],inactive
same,Potency,[9],inactive
same,Potency,[10],inactive
same,Potency,[11],inactive
same,Potency,[12],inactive
same,Potency,[13],inactive
same,Potency,[14],inactive
same,Potency,[15],inactive
same,Potency,[16],inactive
CCCN(CCc1cccs1)[C@H]1CCc2c(O)cccc2C1,Potency,[1],inactive
same,Potency,[2],inactive
same,Potency,[3],inactive
same,Potency,[4],inactive
same,Potency,[5],inactive
same,Potency,[6],inactive
same,Potency,[17],inactive
same,Potency,[18],inactive
same,Potency,[7],0.365 µM (active)
same,Potency,[8],0.12 µM (active)
same,Potency,[9],10.3 µM (active)
same,Potency,[10],inactive
same,Potency,[13],inactive
same,Potency,[14],inactive
same,Potency,[16],inactive
Cc1ccc(-c2cc(C(F)(F)F)nn2-c2ccc(S(N)(=O)=O)cc2)cc1,Potency,[1],inactive
same,Potency,[2],inactive
same,Potency,[3],inactive
same,Potency,[4],inactive
same,Potency,[5],inactive
same,Potency,[6],36.2 µM (active) and inactive
same,Potency,[17],inactive
same,Potency,[13],60.9 µM (active)
same,Potency,[14],inactive
same,Potency,[15],inactive
same,Potency,[16],60.9 µM (active) and inactive
CN(C)CCOC(=O)C(c1ccccc1)C1(O)CCCC1 (configuration not stated),Potency,[1],inactive
same,Potency,[2],inactive
same,Potency,[3],inactive
same,Potency,[4],inactive
same,Potency,[5],inactive
same,Potency,[6],inactive
same,Potency,[17],inactive
same,Potency,[7],inactive
same,Potency,[8],inactive
same,Potency,[10],inactive
same,Potency,[12],inactive
same,Potency,[13],inactive
same,Potency,[15],inactive
same,Potency,[16],inactive
Brc1cc(-c2ccc(Br)c(Br)c2Br)cc(Br)c1Br,Potency,[1],inactive
same,Potency,[2],inactive
same,Potency,[3],inactive
same,Potency,[4],inactive
same,Potency,[5],inactive
same,Potency,[6],inactive
same,Potency,[17],inactive
same,Potency,[7],inactive
same,Potency,[8],inactive
same,Potency,[9],inactive
same,Potency,[10],inactive
same,Potency,[12],inactive
same,Potency,[13],inactive
same,Potency,[14],inactive
same,Potency,[15],inactive
COc1ccc2nc(S(=O)Cc3ncc(C)c(OC)c3C)[nH]c2c1 (configuration not stated),Potency,[1],67.8 µM (active) and 26.6 µM (active)
same,Potency,[2],inactive
same,Potency,[3],inactive
same,Potency,[4],inactive
same,Potency,[5],inactive
same,Potency,[6],inactive
same,Potency,[17],inactive
same,Potency,[12],inactive
same,Potency,[13],inactive
same,Potency,[16],inactive
O=C(O)CN(CCOCCOCCN(CC(=O)O)CC(=O)O)CC(=O)O,"activity, positive = activation",[1],-0.157% [at 0.349 µM] (inactive)
same,activity change,[2],"0.537% [at 0.217 µM, stronger effect = higher value] (inactive)"
same,activation,[3],-1.47% [at 0.29 µM] (inactive)
same,activation,[4],-0.598% [at 0.217 µM] (inactive)
same,"activity change, negative = cytotoxicity",[5],0.622% [at 0.249 µM] (inactive)
same,"activity change, negative = cytotoxicity",[6],-3.51% [at 0.249 µM] (inactive)
same,"activity change, negative = cytotoxicity",[17],-15.2% [at 0.249 µM] (inactive)
same,activation,[8],-0.693% [at 0.292 µM] (inactive)
same,"activity, negative = inhibition",[9],-20.9% [at 0.232 µM] (inactive)
same,activation,[10],-0.0666% [at 0.29 µM] (inactive)
same,activation,[11],-1.26% [at 0.349 µM] (inactive)
same,"activity change, negative = inhibition",[12],0.383% [at 0.349 µM] (inactive)
same,activation,[14],0.525% [at 0.349 µM] (inactive)
same,"activity change, negative = inhibition",[16],-1.35% [at 0.348 µM] (inactive)
CCC1OCC(COc2ccc(Oc3ccccc3)cc2)O1 (configuration not stated),Potency,[1],68.6 µM (active)
same,Potency,[2],inactive
same,Potency,[3],inactive
same,Potency,[4],inactive
same,Potency,[19],inactive
same,Potency,[17],inactive
same,Potency,[18],inactive
same,Potency,[7],inactive
same,Potency,[8],inactive
same,Potency,[9],inactive
same,Potency,[10],inactive
same,Potency,[11],inactive
same,Potency,[12],inactive
same,Potency,[13],inactive
same,Potency,[14],inactive
same,Potency,[15],inactive
same,Potency,[16],inactive
